In the supplement of paper PMC5662767:

The compounds below were run on Drosophila S2 cl14 SmoIP sensor cells (assay: normalized SmoIP GFP fluorescence (untreated unstimulated = 0%, untreated Hh-stimulated = 100%); higher = more Smo activation sensor fluorescence). Conditions: stimulation: Hh conditioned medium (+Hh); compound concentration: 2 uM; 24 h.
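Further: flow cytometry read-out as median GFP intensity of gated cells, compounds added 30 min before Hh-conditioned or mock medium, mock-treated cells serving as unstimulated baseline.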

Compound | normalized SmoIP GFP fluorescence
O=C(NNc1ccccc1)c1ccncc1 | 105%
O=C(c1ccc(/C=C/c2n[nH]c3ccccc23)cc1)N1CCNCC1 | 83%
CCc1cncnc1N1CCN(Cc2nc3ccc(C(F)(F)F)cc3[nH]2)CC1 | 121%
C[C@]1(O)C[C@@H](c2nc(-c3ccc4ccc(-c5ccccc5)nc4c3)c3c(N)nccn32)C1 | 108%
CC(C)C[C@H](NC(=O)[C@H]1O[C@@H]1C(=O)O)C(=O)NCCCCN=C(N)N | 129%
Cc1cccc(-c2nn3c(c2-c2ccnc4ccc(C(N)=O)cc24)CCC3)n1 | 110%
CCC[C@H](NC(=O)[C@@H]1[C@H]2CCC[C@H]2CN1C(=O)[C@@H](NC(=O)[C@@H](NC(=O)c1cnccn1)C1CCCCC1)C(C)(C)C)C(=O)C(=O)NC1CC1 [Telaprevir(VX-950)] | 120%
CC(=O)O/N=C1\C(=O)N(Cc2cc(Cl)ccc2Cl)c2ccc(Cl)cc21 | 106%
Nc1cccc(-c2cc3c(Oc4cccc(O)c4)ncnc3[nH]2)c1 | 96.5%
CNC(=O)Nc1ccc(-c2nc(N3CC4CCC(C3)O4)c3cnn(C4CCC5(CC4)OCCO5)c3n2)cc1 | 41.3%
CN(C)Cc1cccc(N/C(=C2\C(=O)Nc3cc(C(N)=O)ccc32)c2ccccc2)c1 | 103%
CCNC(=O)[C@H]1O[C@@H](n2cnc3c(N)nc(NCCc4ccc(CCC(=O)O)cc4)nc32)[C@H](O)[C@@H]1O | 148%
COc1ccc(CNCc2cccc3ccccc23)cc1 | 111%
CCCCNC(=O)NS(=O)(=O)c1ccc(C)cc1 [tolbutamide] | 108%
COc1cc2c(cc1OC)CN(CCc1ccc(NC(=O)c3cc(OC)c(OC)cc3NC(=O)c3cnc4ccccc4c3)cc1)CC2 [tariquidar] | 120%
